Screens deposited in PubChem BioAssay by several laboratories.
The full list was thinned out, with hits kept by preference.
HIV RNase H inh-1: blocks HIV-1 RNase H cleavage of RNA/DNA duplex; P04585; RT-RNase H RNA/DNA duplex cleavage, fluorescence; inhibition, % at 10 µM; 65,000 compounds, 1.9% hits; in the data active means inhibition above about 50%
RmlC RmlD mix: RmlC/RmlD inhibition, mixture screen | inhibition, % at 5.5 µM | 110,000 compounds, 0.39% hits | AID 1532 | RmlC/RmlD coupled enzyme inhibition, 384-well mixture HTS; in the data active means inhibition above about 30%, passing the limit was not always enough; inconclusive means no clear call, values can overlap the other calls
HIV RNase H inh-2: confirmation of HIV-1 reverse transcriptase RNase H inhibitors; shares compounds with HIV RNase H inh-1; Recombinant RT RNase H, fluorescent RNA/DNA duplex cleavage; inhibition, % at 10 µM; 1,000 compounds, 39% hits; in the data active means inhibition above about 48%; inconclusive means no clear call, values can overlap the other calls
* marks the source's active call; other numbers are inactive results; ? = inconclusive; . = no result shown.

SMILES	HIV RNase H inh-1	RmlC RmlD mix	HIV RNase H inh-2
O=C1CC(N2CCOCC2)C(=O)N1c1cccc(Cl)c1 (stereo not drawn)	5.6	-16.9	.
c1ccc2c(c1)nnn2Cc1nnc2sc(-c3ccc4c(c3)OCCO4)nn12	91.3*	-1.1	52.4*
COc1ccc(N2C(=O)C3CCCN3C2c2ccc(C)o2)cc1 (stereo not drawn)	.	-9.3	.
CCOC(=O)c1sc2nc(C(C)C)c3c(c2c1N)CC(C)(C)OC3	.	18.6	.
Cc1nc2cc(C(=O)N3CCC4(CC3)OCCO4)ccc2n1-c1cccc(F)c1	-15.1	-9.2	.
CCOC(=O)c1nn(-c2ccccc2C)c2nc(-c3ccc(C)cc3)c(C#N)c(=O)n12	.	8.4	.
CCn1c(SCC(=O)c2ccc(O)c(O)c2)nnc1-c1ccccc1OC	81.3*	-3.9	62.1*
COCCNC(=O)COC(=O)/C=C/c1c(C)nn(Cc2ccc(Cl)cc2Cl)c1Cl	.	-8.3	.
NS(=O)(=O)c1ccc(NC(=O)c2ccccc2C(=O)N2CCCCC2)cc1	75.7*	3.5	14.3
Cn1c(CNC2CCCCC2)c(C#N)c2ccccc21	.	7.5	.
COC(=O)c1ccc(C2CC(=O)NC3=C2C(=O)CCC3)cc1 (stereo not drawn)	91.5*	-5.7	38.4
CCn1c(CNC(=O)c2ccc(OC)cc2)nnc1SCC(=O)c1ccccc1	4.1	-8.6	.
COc1ccc(C(=O)Nc2ccccc2C(=O)N(Cc2ccco2)C(C(N)=O)C(C)C)cc1 (stereo not drawn)	.	4.6	.
CCOC(=O)N1CCC2(CC1)C(C#N)=C(N)OC1=C2C(=O)CC(C)C1 (stereo not drawn)	.	-10.5	.
Oc1ccc(C=Nc2cccc3ncccc23)c(O)c1	1.4	-12.8	.
COc1ccc(C(=O)Nc2ccccc2C(=O)NC(C(=O)NCc2ccco2)C(C)C)cc1 (stereo not drawn)	82.4*	9.2	7.5
Cc1cc(C)c(NC(=O)c2ccc(CN3CCc4ccccc4C3)cc2)c(C)c1	.	-13.2	.
CC(C)Cn1c(SCC(=O)NC(=O)Nc2ccc3c(c2)OCCO3)nc2ccccc2c1=O	91.7*	6.7	54.4*
O=C1C=Cc2ccccc2C1=O	94.9*	-33.9	66.9*
c1ccc(-c2cc(-c3nn4c(-c5ccco5)nnc4s3)c3ccccc3n2)cc1	75.2*	-3.6	26.0
NNC(=O)Cn1c(SCc2ccccc2)nc2ccccc21	.	1.4	.
O=C1NC[C@H](Cc2ccccc2)N(CC2CCCCC2)C1=O	.	-312.8	.
CCOC(=O)CSc1nc(C)cc(C)c1C#N	.	-4.1	.
C1=CC2c3ccccc3NC(c3ccncc3)C2C1 (stereo not drawn)	2.8	-7.0	.
COc1ccccc1N(O)C1CC(=O)N(c2ccc(F)cc2)C1=O (stereo not drawn)	62.8*	-4.6	19.5
SMILES	HIV RNase H inh-1	RmlC RmlD mix	HIV RNase H inh-2
COc1ccc(NS(=O)(=O)c2cccc(-c3nnc4n3CCCCC4)c2)cc1	-8.4	10.6	.
CCn1c(=S)sc2nc(C)sc21	84.0*	3.7	46.0
CN1CCN(Cc2oc(CO)cc(=O)c2O)CC1	.	-13.6	.
O=C(c1ccc2nc(-c3ccco3)c(-c3ccco3)nc2c1)N1CCC2(CC1)OCCO2	74.7*	.	33.1
CC1(C(=O)NCc2ccccn2)C=CCN1C(=O)c1ccccc1 (stereo not drawn)	.	-35.6	.
Cc1cc(C)cc(NC(=O)NCc2nnc(SCc3ccccc3)n2C)c1	82.3*	-13.7	46.7
CCn1cc(C(=O)NCc2ccco2)c(=O)c2cc(S(=O)(=O)N3CCCCCC3)ccc21	-24.1	5.0	.
Clc1ccc(Sc2cc(Cl)c(-c3ccccc3)nn2)cc1	.	3.5	.
O=C(Cc1ccccc1)N1CCN(C/C=C/c2ccccc2)CC1	-81.8	29.7	.
Cc1ccc(NCN2C(=O)C3CC=C(Cl)CC3C2=O)cc1 (stereo not drawn)	.	2.6	.
O=C(NCC(=O)N(c1ccc(F)cc1)C(C(=O)NCC1CCCO1)c1ccccc1)c1ccco1 (stereo not drawn)	56.6*	5.2	40.4
CCOC(=O)c1ccc(N=Cc2nc(-c3ccccc3)oc2OC(C)=O)cc1	75.1*	10.9	1.2
C=CCn1c(SCC(N)=O)nnc1-c1ccccc1O	-0.8	-69.6	.
Nc1nnc(CSCc2ccc(F)cc2)s1	73.8*	10.9	61.5*
CC(C)(C)c1ccc(C(=O)Nc2nonc2-c2nc3ccccc3[nH]2)cc1	60.0*	-9.3	?
CN(C)CCCNc1oc(-c2ccccc2)nc1C#N	-10.2	17.1	.
O=C(Nc1ccc(F)cc1)Nc1nnc(-c2ccncc2)s1	.	-4.4	.
CCn1c(CNc2nc3ccccc3n2C(C)C)nc2ccccc21	.	8.1	.
COc1ccc(Br)cc1/C=N/NC(=O)c1nc(-c2ccccc2)n2c1CCCCC2	.	-13.0	.
Nc1c(S(=O)(=O)c2cccs2)c2nc3ccccc3nc2n1Cc1cccs1	4.4	12.8	.
C=CCn1c(SCC(=O)Nc2ccc3c(c2)OCO3)nc2ccccc2c1=O	-5.6	-12.3	.
CCOc1cccc2cc(-c3csc(NC(=O)CCC(=O)N4CCN(C)CC4)n3)c(=O)oc12	-1.7	.	.
CCOC(=O)c1c(NC(=O)c2ccoc2C)sc2c1CCC2	10.8	-68.1	.
O=S(=O)(c1ccc(S(=O)(=O)N2CCN(C/C=C/c3ccccc3)CC2)cc1)N1CCCC1	59.2*	-8.6	56.1*
COc1ccc(C2SCC(=O)Nc3c2c(=O)[nH]n3C2CCCCCC2)cc1 (stereo not drawn)	-0.8	24.6	.
SMILES	HIV RNase H inh-1	RmlC RmlD mix	HIV RNase H inh-2
CCOc1ccccc1NC(=O)c1nc[nH]c1C(=O)Nc1ccccc1OCC	84.3*	26.0	?
CCOC(=O)c1sc(NC(=O)c2cc(-c3ccccc3)nc3ccccc23)c(C#N)c1C	.	5.4	.
COc1cccc(OCC(=O)Nc2c(C(=O)Nc3ccc(OC)cc3OC)oc3ccccc23)c1	89.1*	.	92.9*
COc1cc(/C=N/n2nnnc2N)ccc1O	7.6	-40.2	.
O=S(Cc1cc(Oc2ccccc2)nc(-c2ccccc2)n1)c1ccccc1 (stereo not drawn)	.	-2.3	.
CC(=O)NC(c1ccco1)c1ccc2cccnc2c1O (stereo not drawn)	-5.9	.	.
Cc1csc(NC(=O)CCc2ccc(S(=O)(=O)N3CCOCC3)cc2)n1	.	-11.9	.
Cc1nc(SCC(=O)CC(=O)OC(C)C)c(C#N)c(C)c1C	-34.6	3.5	.
COc1ccc(Cc2nnc3n2N=C(c2cc4ccccc4o2)CS3)cc1OC	70.8*	-6.3	46.6
CCOC(=O)c1c2c(c(=S)n(-c3ccccc3)c1N)CCC2	9.5	19.2	.
COC(=O)c1ccccc1NC(=O)c1ccc2c(c1)C(=O)N(Cc1ccco1)C2=O	60.9*	.	94.3*
CC(C)n1nc(Cc2cccc3ccccc23)c(C#N)c1N	.	-11.5	.
Cc1cc(NS(=O)(=O)c2ccccc2)c(C)c(Cl)c1O	79.8*	20.6	-6.1
COc1cc(C(c2nnnn2C2CCCC2)N2CCc3ccccc3C2)ccc1O (stereo not drawn)	50.7*	-7.3	22.2
Cc1cc(NS(=O)(=O)c2ccccc2)cc(Cl)c1O	77.6*	-6.2	8.7
CC[C@@H]1CC=C[C@H]2[C@H]1C(=O)N(Cc1ccccc1)[C@H]2c1ccc(OC)c(Cl)c1	.	-12.1	.
